Measured values taken from PubChem BioAssay (NCI).
Compounds without any hit were thinned out: in the full panel of roughly 79,000, 15% have a hit. A number with no mark means an inactive call. Calls of active or inactive are those of the source. Rule as the data show it: active = growth inhibition above about 70%; inactive = the rest.

Experiments:
[1] = NCI Yeast Anticancer Drug Screen. Data for the rad52 strain (AID 147);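 also: 0% = growth of vehicle-treated control cultures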; settings: S. cerevisiae rad52 mutant growth inhibition, hits give high values
Outline: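 Yeast strain carrying a DNA damage repair alteration was exposed to test compounds. Growth inhibition was measured relative to vehicle-treated controls.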

[2] = NCI Yeast Anticancer Drug Screen. Data for the wt1 strain (AID 149);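 also: 0% = growth of vehicle-treated wt1 cultures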; settings: S. cerevisiae wt1 strain (SPY 50644) growth inhibition, hits give high values
Outline: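 Yeast wt1 strain exposed to compounds; growth inhibition measured relative to vehicle-treated controls.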

[3] = NCI Yeast Anticancer Drug Screen. Data for the rad50EPP+ strain (AID 151);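 also: 0% = growth of vehicle-treated control cultures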; settings: S. cerevisiae rad50 mutant strain, hits give high values
Outline: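 Yeast strain carrying rad50 alteration (rad50EPP+) exposed to compounds; growth inhibition measured relative to vehicle-treated controls.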

[4] = NCI Yeast Anticancer Drug Screen. Data for the mgt1 strain (AID 153); settings: S. cerevisiae mgt1 mutant growth inhibition, hits give high values
Outline: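 Yeast mgt1 strain (DNA repair/cell-cycle alteration panel) exposed to compounds; growth inhibition measured relative to vehicle-treated controls.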

[5] = NCI Yeast Anticancer Drug Screen. Data for the rad50 strain (AID 155);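 also: 0% = growth of vehicle-only cultures of the same strain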; settings: S. cerevisiae rad50 strain growth inhibition, hits give high values
Outline: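 Yeast carrying a defined DNA repair defect were exposed to test compounds, and growth was compared with vehicle-treated controls to give percent inhibition.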

[6] = NCI Yeast Anticancer Drug Screen. Data for the mec2-1 strain (AID 157); settings: S. cerevisiae mec2-1 strain, hits give high values
Outline: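 mec2-1 yeast strain, carrying an alteration in DNA damage repair or cell cycle control, was exposed to compounds; growth inhibition was measured relative to vehicle-treated controls.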

[7] = NCI Yeast Anticancer Drug Screen. Data for the rad14 strain (AID 159);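 also: 0% = growth of vehicle-treated control cultures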; settings: S. cerevisiae rad14 strain growth inhibition, hits give high values
Outline: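 Yeast cells carrying a defined DNA-repair defect were exposed to compounds, and growth inhibition was calculated relative to vehicle-treated control cultures.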

[8] = NCI Yeast Anticancer Drug Screen. Data for the sgs1 mgt1 strain (AID 161);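 also: 0% = growth of cultures given vehicle only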; settings: S. cerevisiae sgs1 mgt1 strain, hits give high values
Outline: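 Compounds are added to genetically altered yeast, and growth is compared with cultures given vehicle alone to give percent inhibition.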

[9] = NCI Yeast Anticancer Drug Screen. Data for the CLN2oe strain (AID 163);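 also: 0% = growth of vehicle-only control cultures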; settings: S. cerevisiae CLN2oe strain, hits give high values
Outline: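 Yeast cells carrying a defined cell-cycle control alteration were exposed to test compounds. Growth inhibition was scored against vehicle-treated control cultures.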

[10] = NCI Yeast Anticancer Drug Screen. Data for the cln2 rad14 strain (AID 165);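 also: 0% = growth equal to vehicle treated cultures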; settings: S. cerevisiae cln2 rad14 strain, hits give high values
Outline: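 Yeast carrying cln2 and rad14 alterations (cell cycle control and DNA damage repair) were exposed to compounds. Growth inhibition was measured against vehicle-treated controls.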

[11] = NCI Yeast Anticancer Drug Screen. Data for the bub3 strain (AID 167); settings: S. cerevisiae bub3 mutant strain, hits give high values
Outline: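 Compounds were applied to a genetically altered yeast strain carrying a cell-cycle control defect. Growth inhibition was scored against vehicle-treated controls.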

[12] = NCI Yeast Anticancer Drug Screen. Data for the wt2 strain (AID 169);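 also: 0% = growth of vehicle-treated yeast cultures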; settings: S. cerevisiae wt2 strain growth inhibition, hits give high values
Outline: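 Yeast cells were exposed to test compounds, and growth inhibition was measured relative to vehicle-treated controls.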

[13] = NCI Yeast Anticancer Drug Screen. Data for the mlh1 strain (AID 171);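 also: 0% = growth of vehicle-treated control cultures of the same strain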; settings: S. cerevisiae mlh1 strain growth inhibition, hits give high values
Outline: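 Yeast carrying a defined genetic alteration in DNA damage repair or cell cycle control were exposed to test compounds. Growth inhibition was measured relative to vehicle-treated controls.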

[14] = NCI Yeast Anticancer Drug Screen. Data for the sgs1 strain (AID 173);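 also: 0% = growth of vehicle-only control cultures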; settings: S. cerevisiae sgs1 mutant, hits give high values
Outline: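 Yeast mutant strains carrying defined defects in DNA damage repair or cell cycle control were exposed to test compounds. Growth inhibition was scored against vehicle-treated controls.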

[15] = NCI Yeast Anticancer Drug Screen. Data for the mlh1 rad18 strain (AID 175); settings: S. cerevisiae mlh1 rad18 strain growth inhibition, hits give high values
Outline: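 Growth inhibition of the yeast strain was measured after compound exposure and expressed relative to vehicle-treated controls. The strain carries defined defects in DNA damage repair.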

[16] = NCI Yeast Anticancer Drug Screen. Data for the rad18 strain (AID 177); settings: S. cerevisiae rad18 mutant growth inhibition, hits give high values
Outline: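 Yeast carrying a defined DNA damage repair alteration were exposed to compounds. Growth inhibition was expressed relative to vehicle-treated controls.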

[17] = at 5.0 µM (retest, dose inferred, filed as 0.5)
[18] = at 50.0 µM (retest, dose inferred, filed as 5.0)

Cc1ccc(-c2ccc(Nc3c4ccccc4nc4ccccc34)cc2)cn1
growth inhibition ([1]; at 1.2 µM): 6%
growth inhibition ([1]; at 3.7 µM): 48%
growth inhibition ([1]; at 11.0 µM): 90% (active)
growth inhibition ([1]; at 33.0 µM): 95% (active)
growth inhibition ([1]; at 100.0 µM): 92% (active)
growth inhibition ([2]; at 1.2 µM): 30%
growth inhibition ([2]; at 3.7 µM): 20%
growth inhibition ([2]; at 11.0 µM): 43%
growth inhibition ([2]; at 33.0 µM): 90% (active)
growth inhibition ([2]; at 100.0 µM): 67%
growth inhibition ([3]; at 1.2 µM): 22%
growth inhibition ([3]; at 3.7 µM): 44%
growth inhibition ([3]; at 11.0 µM): 85% (active)
growth inhibition ([3]; at 33.0 µM): 95% (active)
growth inhibition ([3]; at 100.0 µM): 95% (active)
growth inhibition ([4]; at 1.2 µM): 4%
growth inhibition ([4]; at 3.7 µM): -5%
growth inhibition ([4]; at 11.0 µM): 7%
growth inhibition ([4]; at 33.0 µM): 83% (active)
growth inhibition ([4]; at 100.0 µM): 95% (active)
growth inhibition ([5]; at 1.2 µM): 15%
growth inhibition ([5]; at 3.7 µM): 60%
growth inhibition [5, 17]: 81% (active)
growth inhibition ([5]; at 11.0 µM): 90% (active)
growth inhibition ([5]; at 33.0 µM): 93% (active)
growth inhibition [5, 18]: 97% (active)
growth inhibition ([5]; at 50.0 µM): 97% (active)
growth inhibition ([5]; at 100.0 µM): 88% (active)
growth inhibition ([6]; at 1.2 µM): -20%
growth inhibition ([6]; at 3.7 µM): -25%
growth inhibition [6, 17]: 9%
growth inhibition ([6]; at 11.0 µM): 11%
growth inhibition ([6]; at 33.0 µM): 86% (active)
growth inhibition [6, 18]: 98% (active)
growth inhibition ([6]; at 50.0 µM): 90.4% (active)
growth inhibition ([6]; at 100.0 µM): 84% (active)
growth inhibition ([7]; at 1.2 µM): -27%
growth inhibition ([7]; at 3.7 µM): -19%
growth inhibition ([7]; at 11.0 µM): -4%
growth inhibition ([7]; at 33.0 µM): 75% (active)
growth inhibition ([7]; at 100.0 µM): 59%
growth inhibition [8, 17]: 8%
growth inhibition [8, 18]: 75% (active)
growth inhibition ([8]; at 50.0 µM): 80.2% (active)
growth inhibition ([9]; at 1.2 µM): 15%
growth inhibition ([9]; at 3.7 µM): 19%
growth inhibition ([9]; at 11.0 µM): 29%
growth inhibition ([9]; at 33.0 µM): 85% (active)
growth inhibition ([9]; at 100.0 µM): 73% (active)
growth inhibition [10, 17]: 37%
growth inhibition [10, 18]: 70% (active)
growth inhibition ([10]; at 50.0 µM): 58.6%
growth inhibition ([11]; at 1.2 µM): -5%
growth inhibition ([11]; at 3.7 µM): -45%
growth inhibition [11, 17]: 5%
growth inhibition ([11]; at 11.0 µM): -12%
growth inhibition ([11]; at 33.0 µM): 79% (active)
growth inhibition [11, 18]: 84% (active)
growth inhibition ([11]; at 50.0 µM): 25.5%
growth inhibition ([11]; at 100.0 µM): 36%
growth inhibition ([12]; at 1.2 µM): -14%
growth inhibition ([12]; at 3.7 µM): 2%
growth inhibition ([12]; at 11.0 µM): 22%
growth inhibition ([12]; at 33.0 µM): 92% (active)
growth inhibition ([12]; at 100.0 µM): 39%
growth inhibition ([13]; at 1.2 µM): 5%
growth inhibition ([13]; at 3.7 µM): 2%
growth inhibition ([13]; at 11.0 µM): 18%
growth inhibition ([13]; at 33.0 µM): 88% (active)
growth inhibition ([13]; at 100.0 µM): 72% (active)
growth inhibition ([14]; at 1.2 µM): 3%
growth inhibition ([14]; at 3.7 µM): 6%
growth inhibition ([14]; at 11.0 µM): 44%
growth inhibition ([14]; at 33.0 µM): 94% (active)
growth inhibition ([14]; at 100.0 µM): 88% (active)
growth inhibition [15, 17]: 16%
growth inhibition [15, 18]: 89% (active)
growth inhibition ([15]; at 50.0 µM): 90.1% (active)
growth inhibition ([16]; at 1.2 µM): 0%
growth inhibition ([16]; at 3.7 µM): -10%
growth inhibition ([16]; at 11.0 µM): 12%
growth inhibition ([16]; at 33.0 µM): 89% (active)
growth inhibition ([16]; at 100.0 µM): 86% (active)
